According to PubChem BioAssay (NCI):
The panel holds about 79,000 compounds, 15% with a hit somewhere; the sample as a whole holds those more often. Values without a mark were called inactive. Cut-off read from the data, not from the text of the source: active = growth inhibition above about 70%; inactive = the rest.

Assay: NCI Yeast Anticancer Drug Screen. Data for the wt2 strain (AID 169);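 note: 0% = growth of vehicle-treated yeast cultures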
Settings: S. cerevisiae wt2 strain growth inhibition; at 1.2 µM; active compounds read high
Outline: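 This strain belongs to a panel of yeast strains with defined genetic alterations in DNA damage repair or cell cycle control. Compounds are applied, and growth inhibition is measured against vehicle-treated cultures.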

Q: With COc1ccc(/C=C2\SC(=S)N(/C=C/c3nc4ccccc4[nH]c3=O)C2=O)cc1OC as the molecule, how does the growth inhibition read?
A: The growth inhibition was 1%.

Q: Which growth inhibition does the source give for N#CN=Nc1cc(Cl)c(N=NC#N)cc1Cl here?
A: The growth inhibition was 2%.

Q: For Cc1ccc(S(=O)(=O)Oc2cc(Cl)c(Cl)cc2Cl)cc1, which growth inhibition is on record?
A: Its growth inhibition is 1%.

Q: For c1ccc2c(c1)Oc1cccc3cccc-2c13, which growth inhibition is on record?
A: The growth inhibition was 2%.

Q: Which growth inhibition does the source give for O=C(c1ccc(Cl)cc1Cl)C(Cl)Cl here?
A: The growth inhibition was -8%.

Q: Which growth inhibition does the source give for CC(C)C1=CCC2C(=C1)CCC1C(C)(C(=O)O)CCCC21C (stereo not given) (tested in a mixture with another compound) here?
A: The growth inhibition was -60%.

Q: Which growth inhibition does the source give for COc1cc(/C=C2\CCc3ccccc3C2=O)cc(OC)c1OC here?
A: Its growth inhibition is 2%.

Q: With CC(=O)[O][Bi]([c]1ccccc1)[c]1ccccc1 as the molecule, how does the growth inhibition read?
A: The growth inhibition was 4%.

Q: For S=C(N/N=C/c1ccccn1)Nc1ccc(Cl)cc1, which growth inhibition is on record?
A: The growth inhibition was -6%.

Q: For COc1cc(CC2CC(c3ccc4c(c3)OCO4)OC2=O)cc(OC)c1OC (stereo not given), which growth inhibition is on record?
A: The growth inhibition was -2%.

Q: With CNC1C(OC2C(OC3C(O)C(O)C(N=C(N)N)C(O)C3N=C(N)N)OC(C)C2(O)CO)OC(CO)C(O)C1O (stereo not given) as the molecule, how does the growth inhibition read?
A: Its growth inhibition is -3%.

Q: With NNC(=O)CCc1ccc2ccc3ccccc3c2c1 as the molecule, how does the growth inhibition read?
A: Its growth inhibition is -1%.

Q: With Oc1ccc2ccccc2c1C(c1ccc(Cl)cc1)c1c(O)ccc2ccccc12 as the molecule, how does the growth inhibition read?
A: The growth inhibition was -22%.

Q: Which growth inhibition does the source give for CCCCN(CCCC)CCSc1ccc(Cl)cc1 here?
A: The growth inhibition was -5%.

Q: With CCC(C)COC(=O)c1ccc(N=Cc2ccc(C=Nc3ccc(C(=O)OCC(C)CC)cc3)cc2)cc1 (stereo not given) as the molecule, how does the growth inhibition read?
A: Its growth inhibition is 0%.

Q: With CC1(C)C(=O)OC(n2cc(F)c(=O)[nH]c2=O)C1=O (stereo not given) as the molecule, how does the growth inhibition read?
A: The growth inhibition was 5%.

Q: For O=[N+]([O-])CC(SCc1ccccc1)c1ccc2c(c1)OCO2 (stereo not given), which growth inhibition is on record?
A: The growth inhibition was 1%.

Q: For COc1cc2c(cc1[N+](=O)[O-])C(=O)C(Br)(Br)CCC2, which growth inhibition is on record?
A: Its growth inhibition is 6%.

Q: Which growth inhibition does the source give for OCC1OC(OCC(O)C(O)C(O)C(/C=N/Nc2ccccc2)=N/Nc2ccccc2)C(O)C(O)C1O (stereo not given) here?
A: The growth inhibition was 1%.

Q: With COc1ccc(N=C2C(=O)Nc3ccc(Br)cc32)cc1 as the molecule, how does the growth inhibition read?
A: The growth inhibition was 19%.

Q: Which growth inhibition does the source give for Cn1c(=O)c2ccccc2c2ccccc21 here?
A: Its growth inhibition is -1%.

Q: Which growth inhibition does the source give for CC[n+]1ccc2c(C)c3[nH]c4ccc(O)cc4c3c(C)c2c1 here?
A: Its growth inhibition is -5%.

Q: With CC(=O)ON1C(=O)c2cccc3cccc(c23)C1=O as the molecule, how does the growth inhibition read?
A: Its growth inhibition is 4%.

Q: With COc1ccc2ccc3ccccc3c2c1C=O as the molecule, how does the growth inhibition read?
A: Its growth inhibition is -3%.

Q: Which growth inhibition does the source give for OC1CCCc2c1cc1ccc3cccc4ccc2c1c34 (stereo not given) here?
A: The growth inhibition was -1%.
